The source of these data is PubChem BioAssay (Tox21).

“And” between values parts separate entries of the source, which are not always exact repeats. Equal entries are not always repeated. Unmarked numbers belong to inactive results. Results filed as inconclusive are left out. The source made the active and inactive calls. Unless noted, calls come from the whole dose curve; as a rule, active = well fitted curve in the direction sought with a large enough effect in the repeat runs; inconclusive = weak or mixed curves; inactive = no such curve, though single readings can be large; an effect the other way counts as inactive or inconclusive.

Test [1] addresses Progesterone receptor (Homo sapiens) (UniProt P06401). Kind of test: qHTS assay to identify small molecule agonists of the progesterone receptor (PR) signaling pathway (AID 1346784; calls by dose curve; note: nearly all actives have a fitted effect of over 30% in size). An outline of the steps:
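Beta-lactamase reporter read-out: after 16 hr compound treatment at 37C and a further 2 hr at room temperature with LiveBLAzer B/G FRET substrate, fluorescence was measured in PR-UAS-bla HEK 293T cells grown in 2% charcoal-stripped serum.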
In general terms: qHTS replaces the single test concentration by a dilution series.

Test [2] in a line: qHTS assay to identify small molecule antagonists of the progesterone receptor (PR) signaling pathway - cell viability counter screen (AID 1346798). For activity change, negative = cytotoxicity: series mostly up to about 92 µM. Note: nearly all actives have a fitted effect of over 50% in size. Note: potency is the fitted concentration of half-maximal effect. Put shortly: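 HEK293T PR-UAS-bla, 2% charcoal-stripped FBS; 4 hr pre-plate; cpd + R5020, 16 h 37C; LiveBLAzer read first; then CellTiter-Glo 30 min RT, luminescence.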
Test [3] can be described thus: qHTS assay to identify small molecule agonists of the progesterone receptor (PR) signaling pathway - cell viability counter screen (AID 1346799; calls by dose curve; note: nearly all actives have a fitted effect of over 45% in size; note: potency is the fitted concentration of half-maximal effect). Put shortly: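 Luminescence from CellTiter-Glo, added after the beta-lactamase FRET read in the same wells, gave cytotoxicity in PR-UAS-bla HEK293T cells treated with compounds for 16 hr at 37C.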
Test [4] is described as follows: qHTS assay to identify small molecule antagonists of the TGF-beta/Smad signaling pathway - cell viability counter screen (AID 1346824). Note: nearly all actives have a fitted effect of over 50% in size. Note: potency is the fitted concentration of half-maximal effect. An outline of the steps: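 SBE-bla HEK 293T cells were plated overnight at 37 C, then given compounds in DMSO plus TGF-beta1 (added as 0.25 ng/mL solution) for 5 hr. After the bla read, CellTiter-Glo was added to the same wells and luminescence read after 30 min at room temperature.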

Test [5] is described as follows: qHTS assay to identify small molecule agonists of the TGF-beta/Smad signaling pathway - cell viability counter screen (AID 1346829). For activity change, negative = cytotoxicity: top concentration of the series differs between compounds. Note: nearly all actives have a fitted effect of over 45% in size. Note: potency is the fitted concentration of half-maximal effect. Put shortly: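 Luminescence from CellTiter-Glo, read after a 30 min room-temperature incubation, gives cell viability of SBE-bla HEK 293T cells treated 5 hr with compounds at 37 C.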
The nature of test [6]: qHTS assay to identify small molecule agonists of the TGF-beta/Smad signaling pathway (AID 1346859; active = well fitted activation curve with a large enough effect in the signal ratio in the repeat runs, not every such curve was filed as active; the % refers to the signal ratio; note: series mostly up to about 77 µM). An outline of the steps:
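SBE-bla HEK 293T, 4,000 cells/well, plated o/n; cpd in DMSO, 5 hr, 37 C/5% CO2; B/G FRET substrate 2 hr RT; ex 405, em 460/530 nm.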

The target of test [7] is Thyrotropin-releasing hormone receptor (Homo sapiens) (UniProt P34981). Kind of test: qHTS assay to identify small molecule antagonists of the thyrotropin-releasing hormone receptor (TRHR) signaling pathway (AID 1346877; active = well fitted inhibition curve with a large enough effect in the repeat runs, not every such curve was filed as active; note: potency is the fitted concentration of half-maximal effect; for activity, negative = inhibition: series mostly up to about 51 µM). Put shortly:
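Human TRHR in HEK293 cells; inhibition of the intracellular calcium rise triggered by 1 nM TRH was followed by fluorescence over 3 min. Compounds were run at 15 concentrations, three replicates each.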

Test [8] shares this target. Kind of test: qHTS assay to identify small molecule agonists of the thyrotropin-releasing hormone receptor (TRHR) signaling pathway (AID 1346891; calls by dose curve; note: series mostly up to about 58 µM). Put shortly: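 Intracellular calcium rise, read as fluorescence every second for 3 min, served as the agonist signal in dye-loaded HEK293 cells expressing TRHR; each compound ran at 15 concentrations in triplicate.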
Test [9] in a line: Human pregnane X receptor (PXR) small molecule agonists, qHTS cell viability counter screen (AID 1346977). Note: nearly all actives have a fitted effect of over 50% in size. Note: potency is the fitted concentration of half-maximal effect. An outline of the steps:
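PXR-Luc HepG2, 2,000 cells/well, 5% charcoal-stripped FBS; 5hr settle; cpd 24hr, 37C/5% CO2; CellTiter-Fluor at 23hr, read 1hr later (fluorescence).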

Test [10] deals with Progesterone receptor (Homo sapiens) (UniProt P06401). Kind of test: qHTS assay to identify small molecule antagonists of the progesterone receptor (PR) signaling pathway (AID 1346795; active = well fitted inhibition curve with a large enough effect in the signal ratio in the repeat runs, not every such curve was filed as active; the % refers to the signal ratio; note: potency is the fitted concentration of half-maximal effect). An outline of the steps:
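Read-out is fluorescence from the LiveBLAzer B/G FRET substrate, cleaved by a UAS-controlled beta-lactamase in PR-UAS-bla HEK293T cells after 16 hr exposure to compound plus 1 nM promegestone (final), followed by 2 hr at room temperature.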
% is set by controls: 0 for no effect and ±100 for the full control effect.

Thyrotropin-releasing hormone receptor (Homo sapiens), sequence (P34981 whole entry, looked up): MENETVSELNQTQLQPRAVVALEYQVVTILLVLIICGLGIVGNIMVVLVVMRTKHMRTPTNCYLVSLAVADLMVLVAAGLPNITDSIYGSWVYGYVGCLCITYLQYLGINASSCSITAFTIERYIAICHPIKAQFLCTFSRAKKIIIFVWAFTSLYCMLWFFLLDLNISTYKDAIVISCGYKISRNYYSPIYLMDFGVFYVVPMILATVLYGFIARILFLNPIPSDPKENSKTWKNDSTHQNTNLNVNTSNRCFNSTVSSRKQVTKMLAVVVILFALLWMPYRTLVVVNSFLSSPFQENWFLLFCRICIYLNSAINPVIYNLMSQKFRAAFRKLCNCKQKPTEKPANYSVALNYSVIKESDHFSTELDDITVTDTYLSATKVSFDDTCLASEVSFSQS
Progesterone receptor (Homo sapiens), sequence (P06401 whole entry, looked up): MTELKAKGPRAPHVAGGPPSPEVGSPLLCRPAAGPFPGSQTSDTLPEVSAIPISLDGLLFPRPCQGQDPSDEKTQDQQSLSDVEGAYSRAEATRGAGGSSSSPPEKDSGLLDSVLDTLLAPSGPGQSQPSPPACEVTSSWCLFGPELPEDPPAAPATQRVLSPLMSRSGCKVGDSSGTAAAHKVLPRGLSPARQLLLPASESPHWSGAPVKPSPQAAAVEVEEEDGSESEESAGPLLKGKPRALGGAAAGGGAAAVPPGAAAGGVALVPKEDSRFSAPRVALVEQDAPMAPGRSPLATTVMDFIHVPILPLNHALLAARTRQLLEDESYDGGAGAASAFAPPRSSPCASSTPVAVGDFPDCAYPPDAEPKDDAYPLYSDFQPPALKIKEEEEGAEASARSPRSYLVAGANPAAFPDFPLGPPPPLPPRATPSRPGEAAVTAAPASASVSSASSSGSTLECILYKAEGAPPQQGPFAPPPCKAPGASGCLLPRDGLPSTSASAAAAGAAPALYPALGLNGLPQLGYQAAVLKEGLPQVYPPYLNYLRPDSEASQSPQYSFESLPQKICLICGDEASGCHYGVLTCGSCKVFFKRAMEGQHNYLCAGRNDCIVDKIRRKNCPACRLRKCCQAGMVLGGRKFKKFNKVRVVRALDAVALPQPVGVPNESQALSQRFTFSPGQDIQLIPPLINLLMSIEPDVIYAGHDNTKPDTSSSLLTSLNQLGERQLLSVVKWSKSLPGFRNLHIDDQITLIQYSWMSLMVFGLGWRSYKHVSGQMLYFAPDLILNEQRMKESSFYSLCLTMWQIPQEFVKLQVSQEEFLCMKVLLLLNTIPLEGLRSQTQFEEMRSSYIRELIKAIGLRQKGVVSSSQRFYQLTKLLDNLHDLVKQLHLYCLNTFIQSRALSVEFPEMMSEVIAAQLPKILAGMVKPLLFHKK

In the case of `COc1cc(-c2ccc(N=C=O)c(OC)c2)ccc1N=C=O`, the Potency result in test [1], in [2], in [3], in test [4], in test [5] and in test [6] was “inactive” in each case. For the same compound, the Potency result in [7], in test [8] and in test [9] was “inactive” in each case.
As to `O=C(c1ccc(O)cc1O)c1ccc(O)cc1O`, the Potency result in [1], in test [3], in test [4], in [5], in [6] and in test [7] was “inactive” in each case. Besides, the Potency entry in test [8] was “inactive”. Further, in test [10], the Potency is 10.9 µM (active).
Consider `Cc1cc(O)c(Cl)c(C)c1Cl`, for which the Potency entry in test [1], in test [10], in test [3], in test [4], in test [6] and in test [7] was “inactive” in each case. The Potency entry in [8] and in [9] was “inactive” in each case.
In the case of `O=C1c2c(O)ccc(Nc3ccc(CCO)cc3)c2C(=O)c2c([N+](=O)[O-])ccc(O)c21`, the Potency result in test [1], in [2], in test [3], in test [4], in [5] and in [6] was “inactive” each time. Further, the Potency entry in test [7] and in test [8] was “inactive” throughout. In addition, the Potency in [9] is 43.3 µM (active).
For the compound `CCCCCCCCCCCCCCCC(=O)OC[C@H](O)[C@H]1OC(=O)C(O)=C1O`, the Potency entry in [1], in [10], in test [4], in test [6], in [7] and in test [8] was “inactive” throughout. Also, in [3], the Potency is 27.3 µM (active).
Turning to `[O-][n+]1ccccc1SSc1cccc[n+]1[O-]`, the values for the activation in [1], in test [6] and in [8] were -12.3% [at 19 µM], -0.0146% [at 15.8 µM] and 5.02% [at 11.8 µM], respectively. Moreover, the Potency is 0.116 µM (active) in test [2], 0.116 µM (active) in test [3] and 0.184 µM (active) in [9]. Further, the viability change, negative = cytotoxic in test [4] is -6.42% [at 15.8 µM]. Further, the activity change, negative = cytotoxicity in test [5] was -3.22% [at 15.8 µM]. The activity, negative = inhibition in [7] is -2.61% [at 10.5 µM].
As for `NC(=O)CC[C@@H]1NC(=O)[C@H](Cc2ccccc2)NC(=O)[C@H](Cc2ccc(O)cc2)NC(=O)CCSSC[C@@H](C(=O)N2CCC[C@H]2C(=O)N[C@@H](CCCN=C(N)N)C(=O)NCC(N)=O)NC(=O)[C@H](CC(N)=O)NC1=O`, the Potency entry in test [1], in [10], in test [3], in test [4], in [5] and in test [6] was “inactive” throughout. Further, the Potency entry in test [9] was “inactive”.
For the compound `C[C@H]1[C@H]2CC[C@H]3[C@@H]4CC=C5C[C@@H](N(C)C)CC[C@]5(C)[C@H]4CC[C@]23CN1C`, the Potency entry in [1], in test [2], in [3], in test [4], in [5] and in [6] was “inactive” each time. The Potency entry in test [7] and in test [8] was “inactive” throughout.
For `COc1cccc(N)c1`, the Potency result in [1], in test [2], in [3], in [4], in test [5] and in [6] was “inactive” in each case. Moreover, the Potency result in test [7] and in test [8] was “inactive” in each case.
For the compound `Cc1ccc(O)c2ncccc12`, the Potency entry in test [1], in [2], in [4], in test [5], in [6] and in [8] was “inactive” each time. The Potency in test [10] was 7.5 µM (active); in test [7] it was 5.23 µM (active); in [9], 5.96 µM (active).
For the compound `COC(=O)C1=C(C)NC(C)=C(C(=O)OCCc2ccc(N3CCN(C(c4ccccc4)c4ccccc4)CC3)cc2)C1c1cccc([N+](=O)[O-])c1` (configuration not stated), the Potency result in [1], in test [2], in test [3], in test [4], in test [5] and in [6] was “inactive” in each case.
For the compound `CCC(Cl)C(Cl)C(Cl)CC(Cl)C(Cl)C(C)Cl` (configuration not stated), the Potency entry in [1], in test [2], in test [5], in [6], in test [7] and in test [8] was “inactive” throughout. For the same compound, in test [9], the Potency entry was “inactive”. Besides, in [10], the Potency was 17.2 µM (active).
For the compound `CCCCCCCCCCn1cc[n+](CCCCCCCCCC)c1C`, the Potency entry in test [1], in test [6], in [7] and in [8] was “inactive” in each case. Besides, the Potency is 21.7 µM (active) in test [2]; 30.7 µM (active) in [3]; 24.6 µM (active) in test [4]; 21.9 µM (active) in test [5]; 19.4 µM (active) in test [9].
For the compound `O=C(NO)C1(NS(=O)(=O)c2ccc(Oc3ccc(F)cc3)cc2)CCOCC1`, the Potency result in test [1], in test [10], in test [4], in test [5], in [6] and in test [7] was “inactive” each time. Also, the Potency result in [8] and in test [9] was “inactive” each time.
As to `O=CC=C(c1ccccc1)c1ccccc1`, the Potency entry in [1], in test [4], in test [5], in test [6], in test [7] and in test [8] was “inactive” each time. Besides, the Potency in test [10] is 27.5 µM (active); in test [2] it was 61.6 µM (active).
As to `Cc1cccc(N(C)C(=S)Oc2ccc3c(c2)C2CCC3C2)c1` (configuration not stated), the Potency entry in test [1], in test [3], in test [4], in [5], in test [6] and in test [7] was “inactive” each time. The Potency result in [8] is “inactive”. In addition, the Potency in test [10] is 15 µM (active).
Consider `CC[C@H](c1ccc(O)cc1)[C@@H](CC)c1ccc(O)cc1`, for which the Potency result in test [1], in test [4], in test [5] and in [6] was “inactive” throughout. In addition, the Potency in test [10] is 7.7 µM (active) and 7.5 µM (active).
In the case of `CC(C)CCCCCCCCCCCCCCC(=O)O`, the Potency entry in [1], in test [10], in [2], in test [4], in test [5] and in test [6] was “inactive” throughout. In addition, the Potency result in test [7], in test [8] and in test [9] was “inactive” in each case.
`Cc1c(C)c2c(c(C)c1OC(=O)CCC(=O)O)CC[C@@](C)(CCC[C@H](C)CCC[C@H](C)CCCC(C)C)O2`: the Potency result in [1], in [10], in [4], in [5], in test [7] and in test [8] was “inactive” each time. The Potency entry in test [9] is “inactive”.
With `CCc1oc2ccccc2c1C(=O)c1cc(Br)c(O)c(Br)c1`, the Potency result in test [1], in test [4], in test [5], in [6], in test [7] and in test [8] was “inactive” throughout. For the same compound, the Potency in test [10] was 23.7 µM (active).
Take `CCCN(CCC)C(=O)C(CCC(=O)OCCCN1CCN(CCOC(=O)Cc2c(C)n(C(=O)c3ccc(Cl)cc3)c3ccc(OC)cc23)CC1)NC(=O)c1ccccc1` (configuration not stated): the Potency result in test [1], in test [2], in test [3], in [4] and in test [5] was “inactive” throughout.
Take `CCCCCCCCS(=O)C(C)Cc1ccc2c(c1)OCO2` (configuration not stated): the Potency result in [1], in test [4], in test [5], in test [6] and in test [8] was “inactive” in each case. In test [10], the Potency is 44.1 µM (active).
Regarding `CN(C)c1ccc(SC#N)cc1`, the Potency result in test [1], in test [2], in test [3], in test [4], in test [5] and in test [6] was “inactive” each time. In addition, the Potency entry in test [7], in [8] and in [9] was “inactive” throughout.
